Results taken from ChEMBL document CHEMBL3988442, “University of Dundee, Small-Polar-MMV Screening Library” (2021).
Screen size: about 48,000 compounds; about 13,000 (27%) showed an effect of 50% or more. Some of the results follow.

These compounds were tested on Wolbachia pipientis (assay: Anti-Wolbachia Cell-Based Screen). Settings: 5 µM.
Format: functional
Set-up: scale not given: in the data most compounds retested in dose-response had high values
For `CN(C)C(=O)NCc1cc2n(n1)CCN(C[C@H]1[C@@H]3CNC[C@@H]31)C2`, the “Percent Effect” value was -18.92%.
With `CN(Cc1ccc(Cl)s1)C(=O)NCCC(=O)N1CCCCCC1` the “Percent Effect” value was -2.265%.
For `CCc1nc(C2CCCN2CCc2ccccn2)no1` (stereo not given), the “Percent Effect” value was 17.85%.
In the case of `O=C1COc2ccc(S(=O)(=O)N3CCOCC3)c3c2N1CCC3`, the “Percent Effect” value is reported as 16.87%.
With `COC[C@@]12CCC[C@@H]1CN(C(=O)COC1CCCC1)C2` the “Percent Effect” value was 116%.
For `CCOc1ncnc2c1CCN(C(=O)NCc1cccnc1)CC2.O=C(O)C(F)(F)F`, the “Percent Effect” value was 0.188%.
For `Nc1ncc(-c2ccc(F)cc2)c(C2CCCNC2)n1` (stereo not given), the “Percent Effect” value was 107.7%.
For `CC(CN1CCOCC1)N(Cc1ccccc1)Cc1ccncc1` (stereo not given), the “Percent Effect” value was 4.516%.
For `CN(Cc1nnnn1C1CC1)c1cccc2ccccc12`, the “Percent Effect” value was -12.9%.
For `Cc1nc(-c2cncnc2C2CCCNC2)no1.Cl.Cl` (stereo not given), the “Percent Effect” value was 112.4%.
In the case of `Cc1noc([C@@H]2C[C@@H]3CCN(CC4CCOCC4)C[C@H]3O2)n1.O=C(O)C(F)(F)F`, the “Percent Effect” value is reported as 8.264%.
For `COc1ccccc1OCCNC(=O)NCC(C)C`, the “Percent Effect” value was -1.191%.
`COc1cccc(OC)c1CN1CCC2(CC(Nc3ccncn3)C2)C1` (stereo not given) was tested, and the “Percent Effect” value was 4.398%.
In the case of `CCCN(Cc1cnn(C)c1)S(=O)(=O)c1cc(C)cc(F)c1`, the “Percent Effect” value is reported as 91.35%.
In the case of `Cc1cc(C(=O)NCc2cccs2)c2c(C3CCCN3)noc2n1` (stereo not given), the “Percent Effect” value is reported as 99.02%.
In the case of `c1ccc(CCc2noc(CN3CCC(N4CCSCC4)CC3)n2)cc1`, the “Percent Effect” value is reported as -3.456%.
With `CC(C)NC(=O)c1nnn(-c2cccc(C(F)(F)F)c2)c1N` the “Percent Effect” value was 5.987%.
For `CCCc1cc(C(=O)N(C)Cc2ccc(OC)c3ncccc23)n(C)n1`, the “Percent Effect” value was -87.89%.
With `COc1nc(C)cc(C)c1CNC(=O)N(C)Cc1cnn(C)c1` the “Percent Effect” value was -3.346%.
With `CC(C)(C)CNC1(Cc2cc(C(C)(C)O)on2)COC1` the “Percent Effect” value was -22.48%.
With `O=C(CCc1ccc2c(c1)OCO2)N1CCCCC1Cn1cccn1` (stereo not given) the “Percent Effect” value was 137.4%.
For `O=C(COC[C@]12COC[C@H]1CN(C1CCC1)C2)N1CCCC1.O=C(O)C(F)(F)F`, the “Percent Effect” value was 91.79%.
For `O=C(O)CC(O)(CC(=O)O)C(=O)O.c1cncc(-c2nccc(CN3CCCC3)n2)c1`, the “Percent Effect” value was -12.77%.
In the case of `CCC(NC(=O)c1cccc2[nH]ccc12)C(=O)N1CCOCC1` (stereo not given), the “Percent Effect” value is reported as -2.082%.
`Cc1csc(N2CCN(Cc3ccn(C)c(=O)c3)CC2)n1` was tested, and the “Percent Effect” value was 7.447%.
With `c1ccc(C2CN(C3CC3)CC3(CCN(Cc4cscn4)CC3)C2)cc1` (stereo not given) the “Percent Effect” value was -14.1%.
With `CCCOCCN1CCc2[nH]c(-c3ccccc3)nc2C1` the “Percent Effect” value was -7.69%.
`CCCn1ncc(CN2C[C@@H]3CCCN3C[C@H]2Cc2ccccc2)c1C` was tested, and the “Percent Effect” value was 112.1%.
For `Cc1cccc(Cl)c1NC(=O)Cn1cc(C(=O)O)ccc1=O`, the “Percent Effect” value was 9.076%.
In the case of `CC(=O)NCC(=O)N1CC[C@H](OCC2CC2)[C@@H]1Cc1cccnc1.O=C(O)C(F)(F)F`, the “Percent Effect” value is reported as -17.55%.
With `Cc1nc(O)cc([C@@H]2CN(S(=O)(=O)N(C)C)C[C@H]2c2ccccc2F)n1` the “Percent Effect” value was 136.9%.
`Cc1cc(N2CCCC(O)(CN(C)C(=O)CCN)C2)c2cnccc2n1` (stereo not given) was tested, and the “Percent Effect” value was 91.76%.
With `CC1(C)CNC(=O)CN(C(=O)CCc2ccccc2)C1` the “Percent Effect” value was 92.84%.
With `COCCCN1CCc2cncnc2C1` the “Percent Effect” value was -3.846%.
With `CS(=O)(=O)Cc1ccc(CNc2ncc(C#N)cc2Cl)cc1` the “Percent Effect” value was -4.102%.
With `CN1C(=O)C(C)(C)COc2cc(NS(=O)(=O)c3ccccc3)ccc21` the “Percent Effect” value was 19.53%.
`CCC(Nc1ccc(CCN2CCOCC2)cc1)C(N)=O` (stereo not given) was tested, and the “Percent Effect” value was 92.12%.
With `Cc1noc(CN(C)CC2(O)CCCN(CCC3CCCCC3)C2=O)n1` (stereo not given) the “Percent Effect” value was 5.474%.
With `CN1CCN([C@@H]2CCN(CC3CCOC3)[C@H]2Cc2cnn(C)c2)CC1.O=C(O)C(F)(F)F.O=C(O)C(F)(F)F.O=C(O)C(F)(F)F` (stereo not given in full) the “Percent Effect” value was -10.32%.
`CCOCC1CN(C(=O)Cc2ccccn2)Cc2cnn(C)c21.O=C(O)C(F)(F)F.O=C(O)C(F)(F)F` (stereo not given) was tested, and the “Percent Effect” value was 117.4%.
In the case of `COc1cc(N2CCC3(CC2)C(c2ccncc2)CC(=O)N3C)ncn1` (stereo not given), the “Percent Effect” value is reported as 16.73%.
With `O=c1[nH][nH]cc1-c1ccnc(NCCc2cccnc2)n1` the “Percent Effect” value was 116.1%.
`CN(C)CCSc1ccc(NC(=O)c2nccn3ccnc23)cc1` was tested, and the “Percent Effect” value was 11.77%.
In the case of `O=C(N1CCCC1)N1CCCC2(CCN(c3ccsc3)C2=O)C1` (stereo not given), the “Percent Effect” value is reported as -11.99%.
For `O=S(=O)(CCCN1CCOC(Cn2cccn2)C1)c1ccccc1` (stereo not given), the “Percent Effect” value was 7.752%.
For `Cc1cc(C)c(CNC(=O)N2CCCN(C(=O)C(C)C)CC2)c(C)c1`, the “Percent Effect” value was -1.6%.
For `CCN(CCC(F)(F)F)S(=O)(=O)c1cccc(F)c1C#N`, the “Percent Effect” value was -15.21%.
For `CC(CCc1ccc(O)cc1)NC1CCN(C(=O)C(C)C)CC1` (stereo not given), the “Percent Effect” value was 2.314%.
For `O=C(Nc1cccc(F)c1)N1CCN(Cc2noc(C3CC3)n2)CC1`, the “Percent Effect” value was -10.54%.
`COc1ccc(C(C)=O)c(OCC(=O)NC(C)c2ccc(F)cc2)c1` (stereo not given) was tested, and the “Percent Effect” value was 9.317%.
